# Experimental data: PubChem BioAssay (NCI)
# This is part of a sample that, as a whole, favours compounds with a hit. Of some 79,000 tested, about 15% had one in any assay. Values without a mark were called inactive. Activity calls are given as the source filed them. Cut-off read from the data, not from the text of the source: active = growth inhibition above about 70%; inactive = the rest.
# Legend:
# [1] = NCI Yeast Anticancer Drug Screen. Data for the rad52 strain (AID 147);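 note: 0% = growth of vehicle-treated control cultures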; details: S. cerevisiae rad52 mutant growth inhibition, active compounds read high
# In short: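 Measured: yeast growth inhibition. System: strain with a defined DNA damage repair alteration. Reference: vehicle-treated control cultures.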
# [2] = NCI Yeast Anticancer Drug Screen. Data for the wt1 strain (AID 149);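 note: 0% = growth of vehicle-treated wt1 cultures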; details: S. cerevisiae wt1 strain (SPY 50644) growth inhibition, active compounds read high
# In short: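 Using yeast strain wt1, compound-induced growth inhibition was determined against vehicle-treated cultures.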
# [3] = NCI Yeast Anticancer Drug Screen. Data for the rad50EPP+ strain (AID 151);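 note: 0% = growth of vehicle-treated control cultures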; details: S. cerevisiae rad50 mutant strain, active compounds read high
# In short: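 One strain with a rad50 alteration (rad50EPP+) was compound-treated, its growth then compared to that of vehicle controls.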
# [4] = NCI Yeast Anticancer Drug Screen. Data for the mgt1 strain (AID 153); details: S. cerevisiae mgt1 mutant growth inhibition, active compounds read high
# In short: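 After exposure of the mgt1 yeast mutant to compound, growth was measured and reported as inhibition compared with vehicle controls.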
# [5] = NCI Yeast Anticancer Drug Screen. Data for the rad50 strain (AID 155);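 note: 0% = growth of vehicle-only cultures of the same strain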; details: S. cerevisiae rad50 strain growth inhibition, active compounds read high
# In short: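 Relative growth inhibition (compound vs vehicle) was measured in yeast with a defined repair-gene alteration.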
# [6] = NCI Yeast Anticancer Drug Screen. Data for the mec2-1 strain (AID 157); details: S. cerevisiae mec2-1 strain, active compounds read high
# In short: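 Test agents were screened against the mec2-1 yeast strain, with defined DNA repair or cell cycle alteration. Growth was scored as inhibition against vehicle-only controls.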
# [7] = NCI Yeast Anticancer Drug Screen. Data for the rad14 strain (AID 159);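 note: 0% = growth of vehicle-treated control cultures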; details: S. cerevisiae rad14 strain growth inhibition, active compounds read high
# In short: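 Screen for anticancer potential: a yeast strain altered in DNA damage repair is grown with compound, and reduced growth is quantified against vehicle controls.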
# [8] = NCI Yeast Anticancer Drug Screen. Data for the sgs1 mgt1 strain (AID 161);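 note: 0% = growth of cultures given vehicle only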; details: S. cerevisiae sgs1 mgt1 strain, active compounds read high
# In short: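 Genetically altered yeast, compound exposure, growth inhibition relative to vehicle.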
# [9] = NCI Yeast Anticancer Drug Screen. Data for the CLN2oe strain (AID 163);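 note: 0% = growth of vehicle-only control cultures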; details: S. cerevisiae CLN2oe strain, active compounds read high
# In short: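 Here, growth inhibition in a cell-cycle-altered yeast strain after compound exposure was quantified against vehicle control growth.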
# [10] = NCI Yeast Anticancer Drug Screen. Data for the cln2 rad14 strain (AID 165);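 note: 0% = growth equal to vehicle treated cultures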; details: S. cerevisiae cln2 rad14 strain, active compounds read high
# In short: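 Growth of compound-exposed yeast (cln2 rad14 genotype) measured and expressed as inhibition relative to vehicle.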
# [11] = NCI Yeast Anticancer Drug Screen. Data for the bub3 strain (AID 167); details: S. cerevisiae bub3 mutant strain, active compounds read high
# In short: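 Screening used yeast with an engineered genetic alteration affecting cell cycle control. Compound-exposed cultures were compared with vehicle cultures, and reduced growth was taken as inhibition.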
# [12] = NCI Yeast Anticancer Drug Screen. Data for the wt2 strain (AID 169);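 note: 0% = growth of vehicle-treated yeast cultures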; details: S. cerevisiae wt2 strain growth inhibition, active compounds read high
# In short: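 Genetically defined yeast strains from a DNA-repair/cell-cycle panel were used. Compound-exposed yeast growth was measured, and the inhibition was calculated relative to vehicle treatment.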
# [13] = NCI Yeast Anticancer Drug Screen. Data for the mlh1 strain (AID 171);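 note: 0% = growth of vehicle-treated control cultures of the same strain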; details: S. cerevisiae mlh1 strain growth inhibition, active compounds read high
# In short: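 Here the genetically defined yeast mutant is grown with each compound, and the extent to which its growth falls below that of vehicle-exposed cells is reported.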
# [14] = NCI Yeast Anticancer Drug Screen. Data for the sgs1 strain (AID 173);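 note: 0% = growth of vehicle-only control cultures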; details: S. cerevisiae sgs1 mutant, active compounds read high
# In short: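 Relative growth inhibition, referenced to vehicle, was determined in a yeast strain with a defined alteration affecting DNA damage repair or cell cycle control after compound exposure.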
# [15] = NCI Yeast Anticancer Drug Screen. Data for the mlh1 rad18 strain (AID 175); details: S. cerevisiae mlh1 rad18 strain growth inhibition, active compounds read high
# In short: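 In this whole-cell yeast screen, a strain with altered DNA damage repair is challenged with compound, and its growth is measured against matched vehicle-treated controls.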
# [16] = NCI Yeast Anticancer Drug Screen. Data for the rad18 strain (AID 177); details: S. cerevisiae rad18 mutant growth inhibition, active compounds read high
# In short: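 Screen uses a yeast strain with a defined lesion in DNA damage repair; compound effect is read as loss of growth compared to untreated vehicle cultures.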
# [17] = at 5.0 µM (retest, dose inferred, filed as 0.5)
# [18] = at 50.0 µM (retest, dose inferred, filed as 5.0)
compound,measurement,setting,value
O=C1C=C(NCCc2cc(Br)c(O)c(Br)c2)C(=O)c2ncccc21,growth inhibition,[1]; at 1.2 µM,40%
same,growth inhibition,[1]; at 3.7 µM,50%
same,growth inhibition,[1]; at 11.0 µM,54%
same,growth inhibition,[1]; at 33.0 µM,89% (active)
same,growth inhibition,[1]; at 100.0 µM,94% (active)
same,growth inhibition,[2]; at 1.2 µM,17%
same,growth inhibition,[2]; at 3.7 µM,19%
same,growth inhibition,[2]; at 11.0 µM,27%
same,growth inhibition,[2]; at 33.0 µM,53%
same,growth inhibition,[2]; at 100.0 µM,95% (active)
same,growth inhibition,[3]; at 1.2 µM,23%
same,growth inhibition,[3]; at 3.7 µM,38%
same,growth inhibition,[3]; at 11.0 µM,49%
same,growth inhibition,[3]; at 33.0 µM,82% (active)
same,growth inhibition,[3]; at 100.0 µM,90% (active)
same,growth inhibition,[4]; at 1.2 µM,13%
same,growth inhibition,[4]; at 3.7 µM,15%
same,growth inhibition,[4]; at 11.0 µM,25%
same,growth inhibition,[4]; at 33.0 µM,69%
same,growth inhibition,[4]; at 100.0 µM,94% (active)
same,growth inhibition,[5]; at 1.2 µM,18%
same,growth inhibition,[5]; at 3.7 µM,24%
same,growth inhibition,[5]; [17],1%
same,growth inhibition,[5]; at 11.0 µM,44%
same,growth inhibition,[5]; at 33.0 µM,88% (active)
same,growth inhibition,[5]; [18],89% (active)
same,growth inhibition,[5]; at 50.0 µM,92.1% (active)
same,growth inhibition,[5]; at 100.0 µM,94% (active)
same,growth inhibition,[6]; at 1.2 µM,6%
same,growth inhibition,[6]; at 3.7 µM,21%
same,growth inhibition,[6]; [17],-5%
same,growth inhibition,[6]; at 11.0 µM,28%
same,growth inhibition,[6]; at 33.0 µM,69%
same,growth inhibition,[6]; [18],92% (active)
same,growth inhibition,[6]; at 50.0 µM,73.8% (active)
same,growth inhibition,[6]; at 100.0 µM,93% (active)
same,growth inhibition,[7]; at 1.2 µM,24%
same,growth inhibition,[7]; at 3.7 µM,21%
same,growth inhibition,[7]; at 11.0 µM,23%
same,growth inhibition,[7]; at 33.0 µM,82% (active)
same,growth inhibition,[7]; at 100.0 µM,93% (active)
same,growth inhibition,[8]; [17],4%
same,growth inhibition,[8]; [18],83% (active)
same,growth inhibition,[8]; at 50.0 µM,89.5% (active)
same,growth inhibition,[9]; at 1.2 µM,-5%
same,growth inhibition,[9]; at 3.7 µM,39%
same,growth inhibition,[9]; at 11.0 µM,41%
same,growth inhibition,[9]; at 33.0 µM,55%
same,growth inhibition,[9]; at 100.0 µM,90% (active)
same,growth inhibition,[10]; [17],21%
same,growth inhibition,[10]; [18],90% (active)
same,growth inhibition,[10]; at 50.0 µM,46.2%
same,growth inhibition,[11]; at 1.2 µM,-2%
same,growth inhibition,[11]; at 3.7 µM,-6%
same,growth inhibition,[11]; [17],12%
same,growth inhibition,[11]; at 11.0 µM,5%
same,growth inhibition,[11]; at 33.0 µM,68%
same,growth inhibition,[11]; [18],96% (active)
same,growth inhibition,[11]; at 50.0 µM,95.5% (active)
same,growth inhibition,[11]; at 100.0 µM,94% (active)
same,growth inhibition,[12]; at 1.2 µM,13%
same,growth inhibition,[12]; at 3.7 µM,15%
same,growth inhibition,[12]; at 11.0 µM,26%
same,growth inhibition,[12]; at 33.0 µM,67%
same,growth inhibition,[12]; at 100.0 µM,91% (active)
same,growth inhibition,[13]; at 1.2 µM,27%
same,growth inhibition,[13]; at 3.7 µM,27%
same,growth inhibition,[13]; at 11.0 µM,36%
same,growth inhibition,[13]; at 33.0 µM,82% (active)
same,growth inhibition,[13]; at 100.0 µM,96% (active)
same,growth inhibition,[14]; at 1.2 µM,28%
same,growth inhibition,[14]; at 3.7 µM,29%
same,growth inhibition,[14]; at 11.0 µM,43%
same,growth inhibition,[14]; at 33.0 µM,82% (active)
same,growth inhibition,[14]; at 100.0 µM,96% (active)
same,growth inhibition,[15]; [17],21%
same,growth inhibition,[15]; [18],95% (active)
same,growth inhibition,[15]; at 50.0 µM,91% (active)
same,growth inhibition,[16]; at 1.2 µM,55%
same,growth inhibition,[16]; at 3.7 µM,54%
same,growth inhibition,[16]; at 11.0 µM,75% (active)
same,growth inhibition,[16]; at 33.0 µM,91% (active)
same,growth inhibition,[16]; at 100.0 µM,95% (active)
